Drawing on PubChem BioAssay AID1159580 (chemical genetic matrix, 2015), this text covers normalized growth for 1 compound.

The assay can be described thus: chemical genetic growth profiling, strain panel (AID 1159580).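 Note: tested at 20 µM; growth read once vehicle control cultures reached saturation at 30 °C; 1 = growth at the plate median or of vehicle wells; lower values mean less growth of the strain.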 As to conditions: S. cerevisiae deletion strains, growth OD.

Among all 5,500 compounds or so, about 2,000 (36%) were called active. Inconclusive results (about 18%) are left out. This is one part of the list. Unmarked numbers belong to inactive results. Cut-off read from the data, not from the text of the source: active = normalized growth mostly below about 0.91 (no sharp cut-off); inconclusive = no clear call, values can overlap the other calls; inactive = mostly above about 0.92.

On to `OCCN1CCN(CC/C=C2/c3ccccc3Sc3ccc(C(F)(F)F)cc32)CC1`, for which the normalized growth (locus YAL040C, strain CLN3, stronger effect = lower value) is 1.04; the normalized growth (locus YCL061C, strain MRC1 (second series), stronger effect = lower value) is 0.973; the normalized growth (locus YDR363W, strain ESC2, stronger effect = lower value) was 0.923; the normalized growth (locus YER002W, strain NOP16, stronger effect = lower value) is 1.01; the normalized growth (locus YGR078C, strain PAC10, stronger effect = lower value) is 0.975; the normalized growth (locus YJR075W, strain HOC1, stronger effect = lower value) is 0.942. Also, the normalized growth (locus YNL128W, strain TEP1, stronger effect = lower value) is 1.02; the normalized growth (locus YNL175C, strain NOP13, stronger effect = lower value) is 1.07; the normalized growth (locus YNL197C, strain WHI3, stronger effect = lower value) is 1.02; the normalized growth (locus YNL224C, strain SQS1, stronger effect = lower value) was 1.05; the normalized growth (locus YNL322C, strain KRE1, stronger effect = lower value) is 0.974; the normalized growth (locus YOR083W, strain WHI5 (second series), stronger effect = lower value) is 0.887. In addition, the normalized growth (locus YPL055C, strain LGE1, stronger effect = lower value) was 0.87 (active).
